SIRT5 inh – sirtuin-5 (human) deacylase inhibition; Q9NXA8; Purified SirT5, succinyl-peptide AMC, trypsin-coupled fluorescence; inhibition, % at 15 µM; hit rate 1.1% among 330,000; in the data active = inhibition above about 15%
Casp6 inh – caspase-6 (human) enzyme inhibition. inhibition, % at 12.5 µM. hit rate 0.53% among 350,000. AID 686996. P55212. purified caspase-6, Z-VEID-R110 cleavage fluorescence;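 active = mean inhibition across replicates at least about 35%, with every replicate also reaching that limit, limit read from the data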;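 also: 0% = median of neutral control wells and 100% = no fluorescence left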
Target sequence (P55212 24-179 limits assumed): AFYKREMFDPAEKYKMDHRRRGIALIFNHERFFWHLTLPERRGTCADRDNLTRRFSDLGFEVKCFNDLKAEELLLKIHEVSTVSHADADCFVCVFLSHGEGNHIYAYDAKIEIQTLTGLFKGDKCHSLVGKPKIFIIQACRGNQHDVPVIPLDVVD
Target sequence (P55212 194-293 limits assumed): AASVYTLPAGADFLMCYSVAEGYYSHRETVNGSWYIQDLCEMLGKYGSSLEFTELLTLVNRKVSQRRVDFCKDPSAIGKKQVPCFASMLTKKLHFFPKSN
ERAP1 inh – ERAP1 (human) enzyme inhibition | Q9NZ08 | AID 652197 | inhibition, % at 10.7 µM | hit rate 0.15% among 340,000 | recombinant ERAP1, Leu-AMC fluorescence, 60 min;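 active = mean replicate inhibition of at least 30%, or all replicates individually reaching that 30% level; inactive = mean below 30% and not every replicate reaching it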;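 also: 0% = neutral control wells and 100% = L-leucinethiol positive control wells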
FGF22 binding – binders of recombinant human FGF22 by thermal shift; Q9HCT0; SYPRO orange fluorescence; percent of sucrose octasulfate shift, DMSO zero; activity (Tm shift, normalised), % at 9.99 µM; hit rate 1.5% among 340,000;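 active = mean Tm shift, scaled 0 neutral to 100 positive control, at about 1.3% or above, every replicate too, limit read from the data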
INS-1E GSIS act – primary screen for activators of insulin secretion dependent on glucose, INS-1E cells, GLuc reporter luminescence | INS-1E GLuc reporter insulin secretion, 2-3 h | activation, % at 16.6 µM | hit rate 0.61% among 370,000 | AID 743287;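 active = lowest replicate activation of at least 40%, so every replicate reaches that level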;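 also: 0% = median of neutral control wells and 100% = median of IBMX positive control wells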
* = called active by the depositor; x = no result given. A selection: hits, their analogues and other compounds. The true share with any hit is near 3.3%.

SMILES	SIRT5 inh	Casp6 inh	ERAP1 inh	FGF22 binding	INS-1E GSIS act
COc1ccc(-c2nc(CCl)cs2)cc1OC	-10	x	-3	0	62*
CN(C)/C=N/c1c(C#N)cnn1-c1ncnc2sc(-c3ccccc3)cc12	-6	5	2	x	74*
O=C(c1cc(-c2ccc(Cl)cc2Cl)on1)N1CCCC1	x	-1	3	44*	20
CSc1nc2c(c(=O)n1Cc1ccccc1)SC(C)C2 (stereo unspecified)	x	x	x	x	45*
COc1ccc2c3c(n(C)c2c1)[C@@H](CO)N(C(=O)NC(C)C)CC31CN(CC2CCCC2)C1	x	x	x	x	-14
CCC(=O)Nc1ccc2c(c1)C(=O)N(C)C[C@H](OC)[C@H](C)CN(CCC(F)(F)F)[C@@H](C)CO2	4	-1	4	0	8
COc1ccc(OC(=O)N(C)C[C@H]2OCc3cn(nn3)CCCC(=O)N([C@@H](C)CO)C[C@@H]2C)cc1	-1	0	-1	0	9
Cc1ccc(S(=O)(=O)Nc2ccc3c(c2)C(=O)N([C@@H](C)CO)C[C@@H](C)[C@H](CN(C)Cc2ccc(C(=O)Nc4ccccc4N)cc2)O3)cc1	6	0	-1	0	11
C[C@@H]1CCCCO[C@@H](CN(C)CC2CCCCC2)[C@@H](C)CN([C@@H](C)CO)C(=O)c2cc(NC(=O)Nc3cccc4ccccc34)ccc2O1	3	11	-2	1.5*	-15
CN(CCOC(=O)c1ccccc1)Cc1ccccc1	x	x	x	x	17
Cc1noc(C)c1NC(=O)N(C)C[C@H]1Oc2c(NC(=O)Nc3ccc(F)cc3)cccc2C(=O)N([C@H](C)CO)C[C@@H]1C	-8	-2	-2	0	2
C[C@H]1CN([C@@H](C)CO)C(=O)c2c(c3ccccc3n2C)-c2ccccc2CO[C@@H]1CN(C)Cc1cccc(F)c1	18*	-1	-4	x	-24
CCCC(=O)Nc1ccc2c(c1)OC[C@@H](C)N(Cc1cc(F)ccc1F)C[C@@H](C)[C@H](OC)CN(C)C2=O	x	x	x	x	-26
C=CCN1C=C2C(=O)C(C)(OC(=O)c3ccc(OC)cc3)C(=O)C(c3ccco3)=C2C=C1CCCC (stereo unspecified)	x	x	-1	0	27
O=C(CNC(=O)Cc1ccccc1)NCC(=O)N1CCCCC1	-3	-1	-2	0	14
Cc1c(O)ccc2cc(S(=O)(=O)c3ccccc3)c(=O)oc12	-42	x	132*	0	-2
COc1ccc(CCNC(N)=S)cc1OC	x	x	x	x	53*
Cc1cc2ccccc2c(=O)[nH]1	x	x	x	x	6
O=C(O)C(Cc1ccc(O)cc1)N1C(=O)c2ccccc2C1=O (stereo unspecified)	0	-3	-6	0	48*
COc1cc(C(=O)NCCc2ccc3c(c2)OCO3)cc(OC)c1OC	x	-7	-1	44*	x
CCC(=O)Nc1ccc(NC(=S)NC(=O)c2oc3ccccc3c2C)cc1	x	x	x	x	60*

High-throughput results (PubChem BioAssay)
